Screening data (PubChem BioAssay)
A selection: hits, their analogues and other compounds. The true share with any hit is near 2.1%.
KKLEB cytotox: reduces viability of KKLEB cystic fibrosis airway cells. hit rate 0.36% among 360,000. AID 602141. activity change (cytotoxicity), % at 5 µM. KKLEB CF airway cells viability, ATPlite luminescence, overnight; hits give low values; cells stimulated with P. aeruginosa culture filtrate;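 active = corrected activity change at or below -50% at 5 µM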
PAX8 inh HTS: inhibitors of PAX8 transcriptional activity in RMG-I cells; RMG-I TPO-luciferase reporter, SteadyGlo, 24 h; inhibition, % at 12.6 µM; hit rate 1.2% among 360,000; AID 652154;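 active = mean replicate inhibition at least 60% with every replicate also reaching 60%; inconclusive = only one of the two criteria is met; inactive = mean below 60% and not all replicates reaching 60%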;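 note: luciferase light reporting Pax8 driven TPO promoter activity; plate controls were median of neutral control wells for no effect and mitoxantrone controls for full effect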
EWS-Fli inh: inhibitors of EWS/Fli oncoprotein transcriptional activity; inhibition, % at 12.6 µM; hit rate 0.67% among 350,000; AID 651661; A673 NR0B1-luciferase reporter, viability-normalised;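 active = mean inhibition of at least 50% after viability correction, with every replicate also passing that limit; inconclusive = mean reaches 50% but only one of two replicates passes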;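 note: firefly luciferase signal divided by Alamar Blue viability fluorescence both relative to DMSO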
HIF-2a block: HIF-2a inhibition | inhibition, % at 18.8 µM | 786-0 RCC cells HIF-2a reporter, luciferase luminescence, overnight | hit rate 0.72% among 360,000;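 active = inhibition of the luminescence signal of 40% or more relative to plate controls, in a single-dose primary screen at 18.75 µM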
CF NFkB block: blocks PAF-induced NF-kB reporter in cystic fibrosis cells. KKLEB NF-kB-GFP reporter, GFP fluorescence overnight. inhibition, % at 5 µM. hit rate 0.86% among 360,000. AID 588850;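 active = at least 50% inhibition at 5 µM, scaled per plate between neutral and stimulator controls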;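 note: PAF is a Pseudomonas aeruginosa culture filtrate used as stimulus; plate controls were PAF-stimulated DMSO wells for no effect and unstimulated DMSO wells for full effect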
DNA binder FP: binds DNA displacing acridine orange; shares compounds with EWS-Fli inh; salmon sperm DNA acridine orange fluorescence polarization; AC35, µM (top dose mostly 68 µM), without a hit: at the top dose activity change, negative = DNA binding; hit rate 2% among 640;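 active = fitted curve reaches a 35% signal fall AC35 below twice the sample's top valid tested dose, actives reach about 48 µM in these data; inactive = the rest, including activity in the rising direction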;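 note: lower polarization ratio signals compound binding to DNA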
Active calls of the source: *; ? = inconclusive; . = no result given; ! = not confirmed by another sample.

SMILES | KKLEB cytotox | PAX8 inh HTS | EWS-Fli inh | HIF-2a block | CF NFkB block | DNA binder FP
C[C@@H]1CCCCO[C@H](CN(C)C(=O)Nc2cccc3ccccc23)[C@@H](C)CN([C@H](C)CO)C(=O)c2cc(NS(=O)(=O)c3ccc(F)cc3)ccc2O1 | . | -1 | 14 | . | . | .
COc1ccc(NC(=O)N(C)C[C@@H]2Oc3ccc(N(C)C)cc3C(=O)N([C@H](C)CO)C[C@H]2C)cc1 | . | -16 | . | . | . | .
Cc1cc(Br)ccc1N=C1C(=O)Nc2ccccc21 | 1 | 10 | 55* | 16 | -3 | -2%
C[C@@H]1CCCCO[C@@H](CN(C)Cc2ccc(C(F)(F)F)cc2)[C@@H](C)CN([C@H](C)CO)C(=O)c2cc(NS(=O)(=O)c3ccc(F)cc3)ccc2O1 | . | -2 | -14 | . | . | .
O=C(CCc1ccccc1)NC(c1cccs1)c1cc(Cl)c2cccnc2c1O (stereo not given) | -8 | 78* | 58* | 4 | 15 | -4%
O=c1c2ccccc2nc(/C=C/c2cc(Br)ccc2O)n1CCCO | -15 | 42 | 53* | 36 | 27 | 2%
Nc1nc(/C=C/c2ccc(F)cc2)nc(-c2ccccc2O)n1 | 8 | 2 | 4 | -12 | -5 | .
N#C[C@H]1[C@H](c2ccc(-c3ccccc3F)cc2)[C@@H](CO)N1C(=O)Cc1ccccc1 | . | ? | 62* | . | . | 11%
C[C@H]1CCCCO[C@H](CN(C)C(=O)Nc2cccc3ccccc23)[C@@H](C)CN([C@@H](C)CO)C(=O)c2cc(NC(=O)Nc3ccccc3)ccc2O1 | . | 10 | 1 | . | . | .
O=C1CS(=O)(=O)C(c2ccccc2)N1c1cccc(Cl)c1 (stereo not given) | . | -3 | -10 | . | . | .
O=C(NC[C@@H]1CC[C@H]2[C@H](CN2Cc2cc(-c3ccccc3)on2)O1)c1ccc2c(c1)OCO2 | . | 39 | -3 | . | . | .
CCOc1ccccc1CNC(=O)c1ccc(Sc2ccc(Cl)cc2)c(NC(C)=O)c1 | -15 | 3 | 80* | 14 | 12 | 5%
C[C@H](CO)N1C[C@H](C)[C@H](CN(C)Cc2ccc(C(=O)Nc3ccccc3N)cc2)Oc2ccc(NC(=O)C3CC3)cc2CC1=O | . | 5 | 64* | . | . | -16%
C/C(=N\NS(=O)(=O)c1ccc(C(C)(C)C)cc1)c1ccccc1 | -4 | 13 | 14 | -3 | -12 | .
COc1ccc(-n2nc3c(N4CCC(C(=O)NCCc5ccco5)CC4)nnc(C)c3c2C)cc1 | 2 | 44 | . | 7 | 0 | .
COc1cc(C(=O)N2CCC(N3CCN(C)CC3)CC2)ccc1Nc1ncc2c(n1)N(C)c1ccccc1C(=O)N2C | . | -105 | 59* | . | . | -4%
C=C1CCC2C(C)(C)[C@H](O)CC[C@@]2(C)[C@@H]1COc1cc(=O)oc2ccccc12 (stereo not given in full) | -8 | . | . | 7 | 29 | .
COc1cc2c(cc1NC(=O)CN(C)Cc1ccc(OC)c(OC)c1)oc1ccccc12 | -26 | 25 | 53* | -8 | 20 | -6%
CN(C[C@H]1N[C@@H](CO)[C@@H]1c1ccc(C2=CCCC2)cc1)C(=O)c1cccc(F)c1 | . | 111* | 77* | . | . | -18%
CCCCOc1ccc(NC(=O)C(=O)NCCCn2ccnc2)cc1 | -3 | 85* | 78* | 21 | -3 | -7%
CN(C)c1ccc2c(c1)[C@@H]1C[C@@H](CC(=O)NCc3ccc(Oc4ccccc4)cc3)O[C@H](CO)[C@@H]1O2 | . | 52 | 52* | . | . | 3%
COC(=O)C[C@@H]1CC[C@@H]2[C@H](COc3ccc(NC(=O)c4ccc(F)cc4)cc3C(=O)N2C)O1 | . | 3 | 57* | . | . | 11%
N/C(Cc1nc(-c2ccc(F)cc2)cs1)=N\O | 2 | -34 | 77* | -83 | -21 | -6%
N#CC1C=Cc2c(ccc3ccccc23)N1C(=O)c1ccccc1 (stereo not given) | -21 | 6 | 66* | 32 | 42 | -3%
Cc1noc(C)c1S(=O)(=O)N(C)C[C@@H]1OCCCC[C@@H](C)Oc2ccc(NC(=O)C3CCCCC3)cc2C(=O)N([C@@H](C)CO)C[C@@H]1C | . | 4 | 4 | . | . | .
SMILES | KKLEB cytotox | PAX8 inh HTS | EWS-Fli inh | HIF-2a block | CF NFkB block | DNA binder FP
CN1c2ccc(-c3ccc(C#N)cc3)cc2[C@H]2[C@H](CCN2S(=O)(=O)c2cccc(F)c2)[C@@H]1CO | . | 73* | 61* | . | . | -11%
COc1ccc(Cl)cc1S(=O)(=O)Nc1ccc2c(c1)n(C)c(=O)n2C | -8 | 15 | 54* | 1 | -34 | -16%
COc1cc(C(=O)/C=C/c2cccnc2)ccc1O | 7 | 23 | -10 | -28 | 1 | .
C[C@H](CO)N1C[C@H](C)[C@H](CN(C)Cc2ccc(C(F)(F)F)cc2)OCCCC[C@H](C)Oc2ccc(NS(=O)(=O)c3cccs3)cc2C1=O | . | . | 13 | . | . | .
Fc1ccc(Oc2nc(-c3ccccc3)nnc2C(F)(F)F)cc1 | 0 | . | . | 33 | -13 | .
COc1ccc(NC(=O)N(C)C[C@H]2OCCCC[C@@H](C)Oc3ccc(NC(=O)Cc4ccccc4)cc3C(=O)N([C@@H](C)CO)C[C@H]2C)cc1 | . | . | 3 | . | . | .
CC(=O)Nc1cc(C(=O)NCc2ccco2)ccc1Sc1ccc(F)cc1 | 9 | 28 | 85* | 19 | 2 | -7%
COc1cccc(CN2CCC2(C)C(=O)Nc2cccc3cccnc23)c1F (stereo not given) | -3 | 38 | 59* | -6 | 31 | -8%
COc1ccc(NC(=O)Nc2ccc3c(c2)C(=O)N([C@@H](C)CO)C[C@@H](C)[C@@H](CN(C)S(=O)(=O)c2c(C)noc2C)OCCCC[C@@H](C)O3)cc1 | . | 17 | 5 | . | . | .
COc1ccc(/C=C/C(=O)CC(O)(c2ccccc2)C(F)(F)F)cc1 (stereo not given) | -5 | . | . | 17 | 11 | .
S=C(Nc1ccccc1Cl)NC1CCN(Cc2ccccc2)CC1 | -12 | 3 | . | 3 | 8 | .
Cc1noc(C)c1S(=O)(=O)N(C)C[C@@H]1Oc2ccc(NC(=O)Cn3cnnn3)cc2CC(=O)N([C@H](C)CO)C[C@H]1C | . | . | -1 | . | . | .
CC(=O)c1sc(Nc2nc3ccc(F)cc3s2)nc1C | -6 | . | . | -207 | -2 | .
Cc1ccc(S(=O)(=O)N2CCCCC2CCNC(=O)C(=O)NCc2cccnc2)cc1 (stereo not given) | 4 | 51 | 15 | 24 | 6 | .
O=c1ccc2[n+]([O-])c3ccc(O)cc3oc-2c1 | 11 | 81* | 57* | 8 | 14 | 14µM*
O=C(NCC[C@H]1CC[C@H](NS(=O)(=O)c2ccccc2)[C@H](CO)O1)c1ccccc1F | . | -16 | 4 | . | . | .
COc1ccccc1N(/N=C1\Sc2ccccc2C1=O)C(C)=O | 3 | -114 | 54* | -107 | -11 | -12%
C(=Cc1nc2ccccc2o1)c1ccc2c(c1)OCO2 | -42 | 3 | 69* | -3 | -39 | 3%
CCN(CC)c1ccc(C2NC(=O)c3ccccc3N2)cc1 (stereo not given) | -80* | ? | 62* | 4 | -11 | 6%
O=C(C[C@H]1C[C@H]2c3cc(NS(=O)(=O)c4ccc(F)cc4)ccc3O[C@H]2[C@H](CO)O1)NCc1ccc(Oc2ccccc2)cc1 | . | 99* | 54* | . | . | 6%
COc1ccc(S(=O)(=O)N2CCC3(CC2)CN(Cc2ccncc2)[C@H](CO)c2[nH]c4cc(OC)ccc4c23)cc1 | . | . | -12 | . | . | .
